# Assay results: PubChem BioAssay (EPA / NIEHS)
# Records with an inconclusive call do not appear. The source made the active and inactive calls. The calls were made as follows: active = hit-call score of the fitted dose curve at least 0.9, where 1 is the maximum; inconclusive = response in the unintended direction; inactive = score below 0.9.
# What was measured:
# [1] = molecular target: chimpanzee Androgen Receptor (AR), AR (gene 747460) (UniProt O97775); assay: NVS_NR_cAR: NovaScreen (NVS) Nuclear Receptor Binding Assay for chimpanzee Androgen Receptor (AR) (AID 2283346);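 also: radioligand displacement from AR measured by scintillation counting in a cell-free assay; a loss of bound radioligand signal versus DMSO counts as binding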
# Chain of chimpanzee Androgen Receptor (AR), AR (gene 747460) (O97775 whole entry, looked up): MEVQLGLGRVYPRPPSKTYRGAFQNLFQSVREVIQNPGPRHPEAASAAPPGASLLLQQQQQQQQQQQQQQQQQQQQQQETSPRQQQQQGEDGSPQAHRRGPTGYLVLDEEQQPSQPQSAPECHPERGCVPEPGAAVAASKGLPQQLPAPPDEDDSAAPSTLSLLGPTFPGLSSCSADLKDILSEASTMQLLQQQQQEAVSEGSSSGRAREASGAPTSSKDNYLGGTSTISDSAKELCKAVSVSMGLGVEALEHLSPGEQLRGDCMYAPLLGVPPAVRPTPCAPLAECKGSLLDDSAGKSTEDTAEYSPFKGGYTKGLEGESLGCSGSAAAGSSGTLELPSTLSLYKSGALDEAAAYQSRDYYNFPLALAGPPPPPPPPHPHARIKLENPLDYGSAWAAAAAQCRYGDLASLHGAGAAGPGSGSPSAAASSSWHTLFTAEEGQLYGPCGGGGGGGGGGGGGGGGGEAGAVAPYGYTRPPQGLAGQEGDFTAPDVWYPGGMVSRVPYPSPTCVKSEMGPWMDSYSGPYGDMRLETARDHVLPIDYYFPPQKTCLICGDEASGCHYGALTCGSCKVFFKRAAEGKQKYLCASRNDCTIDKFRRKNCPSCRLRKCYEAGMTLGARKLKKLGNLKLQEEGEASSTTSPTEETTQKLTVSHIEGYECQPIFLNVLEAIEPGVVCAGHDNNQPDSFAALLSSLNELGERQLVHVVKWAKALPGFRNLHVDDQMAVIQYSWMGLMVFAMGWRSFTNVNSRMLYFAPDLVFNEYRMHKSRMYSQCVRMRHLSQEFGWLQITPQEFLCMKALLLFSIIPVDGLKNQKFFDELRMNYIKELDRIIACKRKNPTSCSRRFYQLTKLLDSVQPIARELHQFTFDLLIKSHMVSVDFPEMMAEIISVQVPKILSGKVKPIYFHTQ
# How it was run: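 Radioligand binding to chimpanzee AR expressed in Sf9/Sf21 cells, cell-free, measured 72 h after dosing by lysate-based scintillation counting. Loss of signal vs DMSO; initial duplicate screen at 25 uM, actives retested in concentration series.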
# [2] = molecular target: Estrogen receptor (Homo sapiens) (UniProt P03372); assay: OT_ER_ERaERa_1440: Odyssey Thera (OT) 24-hour HEK293T Protein-Complementation Assay for Estrogen Receptor-alpha/-alpha Homodimer (AID 2283349);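 also: hits raise fluorescence above DMSO for agonists and antagonists alike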
# Chain of Estrogen receptor (Homo sapiens) (P03372 whole entry, looked up, the tested form may be a part): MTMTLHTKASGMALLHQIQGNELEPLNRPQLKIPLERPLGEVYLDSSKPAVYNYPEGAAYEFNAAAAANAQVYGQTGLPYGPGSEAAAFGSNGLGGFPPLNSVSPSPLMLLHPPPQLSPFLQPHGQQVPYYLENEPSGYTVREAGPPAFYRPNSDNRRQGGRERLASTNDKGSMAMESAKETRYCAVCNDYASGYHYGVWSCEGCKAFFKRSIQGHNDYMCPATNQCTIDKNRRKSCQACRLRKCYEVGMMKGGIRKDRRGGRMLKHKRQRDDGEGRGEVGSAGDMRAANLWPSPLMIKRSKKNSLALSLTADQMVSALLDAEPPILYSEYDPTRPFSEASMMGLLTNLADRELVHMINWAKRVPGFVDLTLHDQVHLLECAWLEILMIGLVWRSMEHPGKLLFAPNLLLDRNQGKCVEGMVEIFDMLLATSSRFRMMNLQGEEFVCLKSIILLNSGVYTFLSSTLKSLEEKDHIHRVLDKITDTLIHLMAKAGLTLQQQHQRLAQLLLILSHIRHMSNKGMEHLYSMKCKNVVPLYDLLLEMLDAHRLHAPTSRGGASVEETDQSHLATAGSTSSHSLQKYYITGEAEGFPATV
# How it was run: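 HEK293T cells stably expressing the human ER alpha ligand-binding domain (aa 310-547) as a homodimer PCA were dosed for 24 hours. Fluorescence intensity was read by laser scanning cytometry, and gain of signal was fitted relative to DMSO vehicle.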
# [3] = molecular target: Estrogen receptor (Homo sapiens) (UniProt P03372); assay: OT_ER_ERaERa_0480: Odyssey Thera (OT) 8-hour HEK293T Protein-Complementation Assay for Estrogen Receptor-alpha/-alpha Homodimer (AID 2283351);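 also: rise in fluorescence from reassembled reporter fragments on ERα LBD homodimer in nucleus or whole cell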
# How it was run: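 Binding reporter in which dimerisation of ERα LBD (aa 310-547) fusions reconstitutes a fluorescent reporter in HEK293T cells. Compounds incubated 8 h; mean fluorescence intensity increase versus DMSO scored.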
# [4] = molecular target: Estrogen receptor (Homo sapiens) (UniProt P03372); assay: NVS_NR_hER: NovaScreen (NVS) Nuclear Receptor Binding Assay for human Estrogen Receptor (ER) (AID 2283348)
# How it was run: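 Radioligand competitive displacement binding to estrogen receptor from MCF7 extract, cell-free; 18 h after dosing, scintillation read-out. Primary screen in duplicate at 25 uM; actives followed up in concentration series; loss of signal vs DMSO.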
# [5] = molecular target: T1, Estrogen receptor (Homo sapiens) + Estrogen receptor beta (Homo sapiens) (UniProt P03372+Q92731); assay: OT_ER_ERaERb_0480: Odyssey Thera (OT) 8-hour HEK293T Protein-Complementation Assay for Estrogen Receptor-alpha/-beta Heterodimer (AID 2283352)
# T1 sequence (P03372 whole entry, looked up, the tested form may be a part): as above
# T1 sequence (Q92731 whole entry, looked up, the tested form may be a part): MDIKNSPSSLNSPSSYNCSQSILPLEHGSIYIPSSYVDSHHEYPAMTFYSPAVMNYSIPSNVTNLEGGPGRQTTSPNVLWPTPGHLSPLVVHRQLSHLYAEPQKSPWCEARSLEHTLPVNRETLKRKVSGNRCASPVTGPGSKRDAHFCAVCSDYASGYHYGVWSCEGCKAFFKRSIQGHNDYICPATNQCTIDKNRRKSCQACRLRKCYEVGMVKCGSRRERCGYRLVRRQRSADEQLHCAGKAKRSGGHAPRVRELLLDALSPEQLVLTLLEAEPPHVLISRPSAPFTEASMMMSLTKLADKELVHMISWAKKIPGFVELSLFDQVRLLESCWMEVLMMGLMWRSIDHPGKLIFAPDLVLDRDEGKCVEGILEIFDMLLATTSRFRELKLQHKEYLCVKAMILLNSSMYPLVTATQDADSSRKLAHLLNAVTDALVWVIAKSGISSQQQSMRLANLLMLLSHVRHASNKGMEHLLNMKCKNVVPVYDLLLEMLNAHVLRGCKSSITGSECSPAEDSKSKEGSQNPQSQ
# How it was run: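 Increase in mean fluorescence intensity, measured by laser scanning plate cytometry, reported ER-alpha/ER-beta LBD complementation in HEK293T cells after 8 h chemical exposure. DMSO served as baseline; basal signal is low, punctate and cytoplasmic.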
# [6] = molecular target: T1, Estrogen receptor (Homo sapiens) + Estrogen receptor beta (Homo sapiens); assay: OT_ER_ERaERb_1440: Odyssey Thera (OT) 24-hour HEK293T Protein-Complementation Assay for Estrogen Receptor-alpha/-beta Homodimer (AID 2283356);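 also: heteromer of ER alpha and ER beta binding domains; hits raise reporter fluorescence and both agonists and antagonists give an increase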
# How it was run: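 Heterodimerisation of ERα (aa 310-547) and ERβ (aa 263-489) ligand binding domains was tracked as fluorescence gain in stably transfected HEK293T cells following 24 h dosing, normalised to DMSO controls.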
# [7] = molecular target: Estrogen receptor beta (Homo sapiens) (UniProt Q92731); assay: OT_ER_ERbERb_0480: Odyssey Thera (OT) 8-hour HEK293T Protein-Complementation Assay for Estrogen Receptor-beta/-beta Homodimer (AID 2283357);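 also: active means signal gain over DMSO baseline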
# Chain of Estrogen receptor beta (Homo sapiens) (Q92731 whole entry, looked up, the tested form may be a part): as above
# How it was run: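 Fluorescence intensity, nuclear for agonists and nuclear plus cytoplasmic for antagonists, was quantified by laser scanning cytometry versus vehicle after 8 h treatment. The cells were HEK293T stably carrying ER beta LBD fragment-complementation partners.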
# [8] = molecular target: Retinoic acid receptor alpha (Homo sapiens) (UniProt P10276); assay: NVS_NR_hRAR_Antagonist: NovaScreen (NVS) Nuclear Receptor Binding Assay for human Retinoic Acid Alpha Receptor Antagonism (RAR) (AID 2283358)
# Chain of Retinoic acid receptor alpha (Homo sapiens) (P10276 whole entry, looked up): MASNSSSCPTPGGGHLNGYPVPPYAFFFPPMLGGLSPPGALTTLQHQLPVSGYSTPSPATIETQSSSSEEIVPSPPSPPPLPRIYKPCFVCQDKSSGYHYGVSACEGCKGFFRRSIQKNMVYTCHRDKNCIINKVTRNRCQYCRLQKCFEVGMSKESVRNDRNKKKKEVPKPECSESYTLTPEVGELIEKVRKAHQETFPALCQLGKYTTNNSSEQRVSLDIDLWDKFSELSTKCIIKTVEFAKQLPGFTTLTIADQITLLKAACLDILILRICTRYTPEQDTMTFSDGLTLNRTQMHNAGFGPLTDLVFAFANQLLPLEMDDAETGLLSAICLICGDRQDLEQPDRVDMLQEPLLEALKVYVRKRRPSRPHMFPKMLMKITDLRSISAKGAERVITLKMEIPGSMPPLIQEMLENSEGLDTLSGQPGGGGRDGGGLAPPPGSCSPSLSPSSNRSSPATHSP
# How it was run: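 Cell-free TR-FRET binding assay with extracted human RARalpha in antagonist mode, read 2 h after dosing. Loss of signal was fitted relative to DMSO; the primary screen used 25 uM in duplicate, with concentration series on follow-up.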
# [9] = molecular target: Retinoic acid receptor alpha (Homo sapiens) (UniProt P10276); assay: NVS_NR_hRARa_Agonist: NovaScreen (NVS) Nuclear Receptor Binding Assay for human Retinoic Acid Alpha Receptor Agonism (RAR) (AID 2283361)
# How it was run: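 Cell-free TR-FRET binding readout with extracted receptor protein, read 2 hours after dosing; gain-of-signal fitted relative to DMSO. Screened in duplicate at 25 uM, actives then run in concentration-response.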
# [10] = molecular target: Glucocorticoid receptor (Homo sapiens) (UniProt P04150); assay: NVS_NR_hGR: NovaScreen (NVS) Nuclear Receptor Binding Assay for human Glucocorticoid Receptor (GR) (AID 2283363)
# How it was run: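 Cell-free radioligand displacement assay on extracted human GR, read 16 h after dosing by filter-based scintillation counting. Screened in duplicate at 25 uM, then concentration series for actives; loss of signal versus DMSO baseline.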
# [11] = molecular target: human Thyroid Receptor Alpha (TRa), THRA (gene 7067) (UniProt P10827); assay: NVS_NR_hTRa_Antagonist: NovaScreen (NVS) Nuclear Receptor Binding Assay for human Thyroid Receptor Alpha Antagonism (TRa) (AID 2283362);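 also: activity is loss of signal relative to DMSO baseline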
# Chain of human Thyroid Receptor Alpha (TRa), THRA (gene 7067) (P10827 whole entry, looked up): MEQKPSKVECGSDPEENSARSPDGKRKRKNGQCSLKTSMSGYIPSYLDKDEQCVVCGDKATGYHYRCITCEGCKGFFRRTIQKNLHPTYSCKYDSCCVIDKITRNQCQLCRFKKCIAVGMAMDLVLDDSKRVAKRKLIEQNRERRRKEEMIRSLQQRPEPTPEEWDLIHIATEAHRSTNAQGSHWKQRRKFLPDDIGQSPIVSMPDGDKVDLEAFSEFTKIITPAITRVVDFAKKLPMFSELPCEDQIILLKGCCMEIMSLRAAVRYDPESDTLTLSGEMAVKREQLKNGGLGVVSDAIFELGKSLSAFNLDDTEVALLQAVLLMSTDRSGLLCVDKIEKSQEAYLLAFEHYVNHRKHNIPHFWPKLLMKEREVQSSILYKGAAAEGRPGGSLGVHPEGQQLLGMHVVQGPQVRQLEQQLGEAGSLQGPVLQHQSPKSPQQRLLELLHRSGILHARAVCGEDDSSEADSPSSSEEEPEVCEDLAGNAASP
# How it was run: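 Chemicals were first screened in duplicate at 25 uM, then actives were retested in concentration series. Binding to the extracted receptor was measured 1 h after dosing by AlphaLISA chemiluminescence, with decreased signal versus DMSO scored as activity.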
# [12] = molecular target: human Peroxisome Proliferator-activated Receptor alpha (PPARa), PPARA (gene 5465) (UniProt Q07869); assay: NVS_NR_hPPARa: NovaScreen (NVS) Nuclear Receptor Binding Assay for human Peroxisome Proliferator-activated Receptor alpha (PPARa) (AID 2283359);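 also: activity means loss of TR-FRET signal versus DMSO baseline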
# Chain of human Peroxisome Proliferator-activated Receptor alpha (PPARa), PPARA (gene 5465) (Q07869 whole entry, looked up): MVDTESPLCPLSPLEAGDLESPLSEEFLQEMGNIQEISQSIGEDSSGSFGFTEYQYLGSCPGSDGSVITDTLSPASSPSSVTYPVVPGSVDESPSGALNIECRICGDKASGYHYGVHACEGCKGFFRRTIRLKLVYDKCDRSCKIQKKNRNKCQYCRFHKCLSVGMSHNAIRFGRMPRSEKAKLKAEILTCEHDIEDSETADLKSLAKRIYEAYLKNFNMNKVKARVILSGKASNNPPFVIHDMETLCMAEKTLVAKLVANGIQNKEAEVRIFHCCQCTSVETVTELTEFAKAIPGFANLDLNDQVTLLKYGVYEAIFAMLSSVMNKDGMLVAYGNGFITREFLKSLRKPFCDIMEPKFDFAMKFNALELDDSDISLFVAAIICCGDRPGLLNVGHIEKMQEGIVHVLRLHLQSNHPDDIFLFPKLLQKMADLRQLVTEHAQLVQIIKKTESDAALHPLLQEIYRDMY
# How it was run: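 Cell-free TR-FRET binding assay with extracted PPARα protein, read 1 h after dosing. Primary screen in duplicate at 25 uM, with actives retested in concentration series. Loss of signal versus DMSO.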
# [13] = molecular target: Androgen Receptor/SRC-1 Co-activator, AR (gene 367) (UniProt P10275); assay: OT_AR_ARSRC1_0960: Odyssey Thera (OT) 16-hour HEK293T Protein-Complementation Assay for Androgen Receptor/SRC-1 Co-activator (AID 2283353);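 also: actives raise the signal above DMSO so potency reflects increased AR and SRC-1 complex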
# Chain of Androgen Receptor/SRC-1 Co-activator, AR (gene 367) (P10275 whole entry, looked up, the tested form may be a part): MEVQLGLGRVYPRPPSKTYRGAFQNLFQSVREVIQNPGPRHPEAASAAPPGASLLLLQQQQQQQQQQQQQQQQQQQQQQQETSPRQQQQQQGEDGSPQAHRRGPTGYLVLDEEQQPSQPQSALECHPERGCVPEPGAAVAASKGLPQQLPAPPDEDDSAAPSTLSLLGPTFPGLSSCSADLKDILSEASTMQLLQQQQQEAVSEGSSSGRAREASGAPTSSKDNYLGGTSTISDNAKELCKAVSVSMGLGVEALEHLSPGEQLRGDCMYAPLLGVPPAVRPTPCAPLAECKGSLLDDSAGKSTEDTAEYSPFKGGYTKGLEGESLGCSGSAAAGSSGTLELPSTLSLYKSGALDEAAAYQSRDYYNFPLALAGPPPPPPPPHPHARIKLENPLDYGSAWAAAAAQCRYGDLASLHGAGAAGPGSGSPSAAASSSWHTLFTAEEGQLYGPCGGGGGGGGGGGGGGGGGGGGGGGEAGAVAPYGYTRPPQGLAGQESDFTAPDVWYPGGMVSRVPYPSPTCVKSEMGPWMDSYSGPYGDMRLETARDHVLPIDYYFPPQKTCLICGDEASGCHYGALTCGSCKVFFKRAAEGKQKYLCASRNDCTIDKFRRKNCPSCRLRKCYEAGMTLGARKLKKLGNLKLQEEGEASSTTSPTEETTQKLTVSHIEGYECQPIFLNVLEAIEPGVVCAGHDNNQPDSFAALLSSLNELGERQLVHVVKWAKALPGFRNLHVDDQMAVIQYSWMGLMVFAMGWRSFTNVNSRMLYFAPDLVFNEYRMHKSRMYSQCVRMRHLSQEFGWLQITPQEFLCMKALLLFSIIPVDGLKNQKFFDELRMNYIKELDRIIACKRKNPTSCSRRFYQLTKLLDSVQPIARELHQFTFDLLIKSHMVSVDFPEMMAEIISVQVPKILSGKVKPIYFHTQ
# How it was run: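 Interaction of AR with SRC-1 was followed by YFP fragment complementation in HEK293T cells after 16 h of dosing. Gain of nuclear-over-cytoplasmic 488 nm fluorescence against DMSO controls defined activity.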
# [14] = molecular target: Androgen Receptor/SRC-1 Co-activator, AR (gene 367) (UniProt P10275); assay: OT_AR_ARSRC1_0480: Odyssey Thera (OT) 8-hour HEK293T Protein-Complementation Assay for Androgen Receptor/SRC-1 Co-activator (AID 2283354);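 also: hits raise the complementation signal above DMSO so AC50 marks enhancers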
# How it was run: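 HEK293T cells stably expressing AR and SRC-1 fused to Venus YFP fragments, imaged 8 h after dosing. Complementation fluorescence scored as nuclear/cytoplasmic ratio at 488 nm in at least 400 cells per image; gain fitted versus DMSO.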
# PGR (gene 5241) = PGR (gene 5241) (UniProt P06401); assay: NVS_NR_hPR: NovaScreen (NVS) Nuclear Receptor Binding Assay for human Progestron Receptor (PR) (AID 2283360);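 also: active means loss of bound radioligand signal versus DMSO baseline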
# How it was run: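 T47D lysate; tritiated or iodinated radioligand; scintillation count at 18 h. DMSO = negative control/baseline. Primary: 25 uM, duplicate. Secondary: concentration series for actives.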
smiles,measurement,setting,value
OC[C@@H](O)[C@H](O)[C@@H](O)[C@@H](O)CO,outcome,[1],inactive
same,outcome,[2],inactive
same,outcome,[3],inactive
C=C(C)C(=O)OCCC(C)OC(=O)C(=C)C (stereo unspecified),outcome,[2],inactive
same,outcome,[3],inactive
COc1ccc(OC)cc1,outcome,[2],inactive
same,outcome,[3],inactive
NC(N)=S,outcome,[2],inactive
same,outcome,[3],inactive
CC1=CCC(=C(C)C)CC1,outcome,[2],inactive
same,outcome,[3],inactive
CCCCCCCCOC(C)=O,outcome,[2],inactive
same,outcome,[3],inactive
CCCCCCC(C)O (stereo unspecified),AC50,[4],43.2 µM (active)
same,outcome,[2],inactive
same,outcome,[3],inactive
same,outcome,[5],inactive
same,outcome,[6],inactive
same,outcome,[7],inactive
CCCCCCCCCCO[C@@H]1O[C@H](CO)[C@@H](O)[C@H](O)[C@H]1O,outcome,[1],inactive
same,outcome,[2],inactive
same,outcome,[3],inactive
same,outcome,[6],inactive
same,outcome,[7],inactive
c1ccc(OCCOc2ccccc2)cc1,outcome,[4],inactive
same,outcome,[2],inactive
same,outcome,[3],inactive
same,outcome,[5],inactive
same,outcome,[6],inactive
same,outcome,[7],inactive
O=C(O)C1=NN(c2ccc(S(=O)(=O)O)cc2)C(=O)C1,outcome,[2],inactive
same,outcome,[3],inactive
c1coc(CNc2ncnc3nc[nH]c23)c1,outcome,[2],inactive
same,outcome,[3],inactive
N#CCCCC(C#N)CCC#N (stereo unspecified),outcome,[1],inactive
C=C(C)C(N)=O,outcome,[2],inactive
same,outcome,[3],inactive
CC12CCC(C1)C(C)(C)C2O (stereo unspecified),outcome,[4],inactive
same,outcome,[2],inactive
same,outcome,[3],inactive
same,outcome,[5],inactive
same,outcome,[6],inactive
same,outcome,[7],inactive
CCO[Si](CC)(OCC)OCC,outcome,[8],inactive
same,outcome,[9],inactive
CCCCCCCCCCOC(=O)c1ccccc1C(=O)OCCCCCCCC,outcome,[10],inactive
O=S(=O)(O)c1cc(S(=O)(=O)O)c2c(N=Nc3ccccc3)c(O)ccc2c1,outcome,[2],inactive
same,outcome,[3],inactive
same,outcome,[5],inactive
same,outcome,[6],inactive
same,outcome,[7],inactive
same,outcome,[11],inactive
CCCO[Si](OCCC)(OCCC)OCCC,outcome,[2],inactive
same,outcome,[3],inactive
same,AC50,[5],38.3 µM (active)
same,outcome,[6],inactive
same,outcome,[7],inactive
CC(=O)Nc1cc(S(=O)(=O)O)cc2cc(S(=O)(=O)O)c(N=Nc3ccccc3)c(O)c12,outcome,[2],inactive
same,outcome,[3],inactive
same,outcome,[5],inactive
same,outcome,[6],inactive
same,outcome,[7],inactive
same,AC50,[11],9.8 µM (active)
NC(=O)c1cccnc1,outcome,[2],inactive
same,outcome,[3],inactive
same,outcome,[6],inactive
same,outcome,[7],inactive
CCCCN(CCCC)CCCCCCN(CCCC)CCCC,outcome,[2],inactive
same,outcome,[3],inactive
same,outcome,[5],inactive
same,outcome,[6],inactive
same,outcome,[7],inactive
same,outcome,[12],inactive
CC(=O)N(C)C,outcome,[2],inactive
same,outcome,[3],inactive
same,outcome,[13],inactive
CCCCCCCCCCCCN1CCOCC1,outcome,[2],inactive
same,outcome,[3],inactive
same,AC50,[5],50 µM (active)
same,AC50,[6],68 µM (active)
same,outcome,[7],inactive
same,outcome,[11],inactive
CC(=O)c1ccc2ccccc2c1,outcome,[2],inactive
same,outcome,[3],inactive
same,outcome,[5],inactive
same,AC50,[6],31.6 µM (active)
same,outcome,[7],inactive
same,outcome,[12],inactive
CC1=CCC(C(C)(C)O)CC1 (stereo unspecified),outcome,[2],inactive
same,outcome,[3],inactive
same,outcome,[13],inactive
same,outcome,[14],inactive
CC(=O)OC(C)(C)C,outcome,[2],inactive
same,outcome,[5],inactive
same,outcome,[6],inactive
same,outcome,[7],inactive
COc1ccc2[nH]cc(CCNC(C)=O)c2c1,outcome,[2],inactive
same,outcome,[3],inactive
same,outcome,[5],inactive
same,outcome,[6],inactive
same,outcome,[7],inactive
CC(=O)OC/C=C(C)/C=C/C=C(C)/C=C/C1=C(C)CCCC1(C)C,outcome,[2],inactive
same,outcome,[3],inactive
same,outcome,[6],inactive
same,outcome,[7],inactive
CCCCCCCC(=O)N(C)C,outcome,[2],inactive
same,outcome,[3],inactive
same,outcome,[6],inactive
same,outcome,[7],inactive
CCCC[N+](C)(CCCC)CCCC,outcome,[2],inactive
same,outcome,[3],inactive
same,outcome,[6],inactive
same,outcome,[7],inactive
CCCCOCCOCCOCCO,outcome,[2],inactive
same,outcome,[3],inactive
same,outcome,[6],inactive
same,outcome,[7],inactive
CC(=O)C1=C(C)[C@@H]2C[C@@]3(C1)[C@H](C)CC[C@H]3C2(C)C,AC50,[2],72.1 µM (active)
same,AC50,[3],21.6 µM (active)
same,AC50,[5],12.4 µM (active)
same,AC50,[6],58.1 µM (active)
same,AC50,[7],12.8 µM (active)
same,outcome,[12],inactive
CNC(=C[N+](=O)[O-])NCCSCc1ccc(CN(C)C)o1,outcome,[2],inactive
same,outcome,[3],inactive
same,outcome,[5],inactive
same,outcome,[6],inactive
same,outcome,[7],inactive
COC(=O)C(C)Oc1ccc(Oc2ncc(C(F)(F)F)cc2Cl)cc1 (stereo unspecified),outcome,[2],inactive
same,outcome,[3],inactive
same,outcome,[7],inactive
C1CCCNCC1,outcome,[2],inactive
same,outcome,[3],inactive
same,outcome,[6],inactive
same,outcome,[7],inactive
same,outcome,[12],inactive
C=C1CC[C@H]2O[C@]2(C)CC[C@@H]2[C@@H]1CC2(C)C,outcome,PGR (gene 5241),inactive
COC(=O)c1cccc(C(=O)OC)c1,outcome,[2],inactive
same,outcome,[3],inactive
same,outcome,[13],inactive
same,outcome,[14],inactive
same,outcome,[6],inactive
CCC(C)C1CCCCC1=O (stereo unspecified),outcome,[2],inactive
same,outcome,[3],inactive
same,outcome,[6],inactive
same,outcome,[7],inactive
OCC=Cc1ccccc1,outcome,[2],inactive
same,outcome,[3],inactive
same,outcome,[5],inactive
same,outcome,[6],inactive
same,outcome,[7],inactive
OC[C@H]1O[C@@H](O[C@H]2[C@H](O)[C@@H](O)[C@H](O)O[C@@H]2CO)[C@H](O)[C@@H](O)[C@H]1O,outcome,[2],inactive
same,outcome,[3],inactive
same,outcome,[13],inactive
same,outcome,[14],inactive
same,outcome,[6],inactive
same,outcome,[7],inactive
CCC(C)COC(=O)CC(C)C (stereo unspecified),outcome,[2],inactive
same,outcome,[3],inactive
same,outcome,[5],inactive
same,outcome,[6],inactive
same,outcome,[7],inactive
CCCCC(CC)COCCO (stereo unspecified),outcome,[2],inactive
same,outcome,[3],inactive
same,outcome,[5],inactive
same,outcome,[6],inactive
same,outcome,[7],inactive
same,outcome,[12],inactive
same,outcome,[11],inactive
CC(CO)(CO)[N+](=O)[O-],outcome,PGR (gene 5241),inactive
c1ccc2c(c1)-c1ccc3ccc4cccc5cc-2c1c3c45,outcome,[10],inactive
NCCN1CCNCC1,outcome,[2],inactive
same,outcome,[3],inactive
same,outcome,[6],inactive
c1ccc2scnc2c1,outcome,[2],inactive
same,outcome,[5],inactive
same,outcome,[6],inactive
same,outcome,[7],inactive
CCCCCCCCOS(=O)(=O)O,outcome,[2],inactive
same,outcome,[3],inactive
same,outcome,[6],inactive
same,outcome,[7],inactive
O=C(O)CS,outcome,[2],inactive
same,outcome,[3],inactive
same,outcome,[6],inactive
same,outcome,[7],inactive
